# Source: the supplement of paper PMC10646978
# ± gives the standard deviation.
# How the values were obtained:
# Conditions in all cases: modulator concentration 10 µM
# [1] = system: RAW-Dual (murine macrophage reporter line); test: NF-kB reporter (SEAP) activity fold change vs agonist alone; higher = enhanced NF-kB activity
# Summary of the method: (§1)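 Compound reached 10 μM final in each well by pin transfer, onto RAW-Dual murine macrophage reporter cells seeded at 50 000 per well in 384-well plates. After 1 hour at 37 °C, the cells were stimulated overnight with a PRR agonist. SEAP in the supernatant was read with QUANTI-Blue at 620 nm absorbance for NF-κB, and Lucia luciferase was read with QUANTI-Luc luminescence for IRF. Each signal was turned into fold change against the mean agonist-only control on the same plate, and two replicate plates were averaged with propagated errors.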
# [2] = system: RAW-Dual (murine macrophage reporter line); test: IRF reporter (Lucia luciferase) activity fold change vs agonist alone; higher = enhanced IRF activity
# Summary of the method: as §1
# [3] = system: RAW-Dual (murine macrophage reporter line); test: viability score (confluency relative to resting cells, overnight) (fraction); higher = more viable, active = viable (0.7 or more)
# Summary of the method: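 A compound met the cutoff when both of two confluency masks exceeded 70% of resting cells. Those masks were made with IncuCyte software from IncuCyte images of RAW-Dual macrophages treated overnight at 10 μM final. This is the basis of the viability score, which is confluency relative to resting cells.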
# [4] = agonist: CpG ODN 1826 0.5 ug/mL
SMILES,"NF-kB reporter [1, 4]",NF-kB reporter ([1]; agonist: LPS 0.1 ug/mL),NF-kB reporter ([1]; agonist: MPLA […]),IRF reporter ([2]; agonist: 3'3'-cGAMP 10 ug/mL),IRF reporter ([2]; agonist: LPS 0.1 ug/mL),IRF reporter ([2]; agonist: MPLA […]),viability score [3]
CCOc1ccccc1NC(=O)N1CCCC1CS(=O)(=O)c1ccccc1 (stereo unspecified),1.01 ± 0.062,1.15 ± 0.093,0.954 ± 0.046,1.09 ± 0.057,1.3 ± 0.087,1.14 ± 0.16,0.989 (active)
CC(=O)c1c(C)c2cnc(Nc3ccc(N4CCNCC4)cn3)nc2n(C2CCCC2)c1=O.Cl,1.27 ± 0.47,1.14 ± 0.064,1.22 ± 0.1,0.363 ± 0.014,0.898 ± 0.16,0.966 ± 0.16,0.982 (active)
Cc1cc2ncc3c(n2n1)CCN(S(=O)(=O)N(C)C)C3,0.989 ± 0.11,1.01 ± 0.097,0.938 ± 0.043,1.03 ± 0.071,1.09 ± 0.081,1.05 ± 0.08,1 (active)
CCN1C(=O)C(=C2SC(N3CCOCC3)=NC2=O)c2ccccc21,0.991 ± 0.08,1.07 ± 0.079,0.952 ± 0.064,0.949 ± 0.042,1.22 ± 0.13,0.978 ± 0.23,1.01 (active)
O=C(CCn1c(=O)oc2ccccc21)Nc1ccncc1,1.17 ± 0.068,1.04 ± 0.079,1.01 ± 0.033,0.996 ± 0.16,0.932 ± 0.045,0.949 ± 0.14,1 (active)
COC(=O)CCS(=O)(=O)c1ccc2ccccc2c1,0.886 ± 0.055,1.01 ± 0.1,1.05 ± 0.091,1.08 ± 0.059,1.31 ± 0.16,1.06 ± 0.095,0.995 (active)
O=C(Cc1ccc([N+](=O)[O-])cc1)NN=Cc1cccnc1,1.05 ± 0.083,1.02 ± 0.074,0.972 ± 0.041,0.86 ± 0.066,1.09 ± 0.053,1.03 ± 0.14,1 (active)
COc1ccc(Cl)c(Nc2nc3ccccc3nc2NS(=O)(=O)c2cccc(NC(=O)C(C)(C)N)c2)c1,0.841 ± 0.23,1.05 ± 0.12,1.11 ± 0.087,0.221 ± 0.013,1.21 ± 0.13,1.32 ± 0.3,0.592 (inactive)
CC(=O)Nc1ccc(NC(=O)COc2ccc(Br)c(C)c2)cc1,0.902 ± 0.15,1.09 ± 0.097,0.95 ± 0.087,0.997 ± 0.026,1.27 ± 0.36,1.22 ± 0.17,1.01 (active)
NC(=O)c1ccccc1O,1.18 ± 0.28,1.01 ± 0.051,0.978 ± 0.085,0.945 ± 0.032,1.23 ± 0.14,1.19 ± 0.16,0.993 (active)
Cc1cc(=O)n2c(-c3cccc(NC(=O)c4ccc(C(F)(F)F)cc4)c3)csc2n1,0.824 ± 0.044,1.12 ± 0.09,1.68 ± 0.46,0.731 ± 0.035,1.28 ± 0.21,1.5 ± 0.44,0.99 (active)
CC(C(=O)O)c1ccc(C(=O)c2cccs2)cc1 (stereo unspecified),1.17 ± 0.17,1.08 ± 0.24,0.995 ± 0.065,0.97 ± 0.03,1.22 ± 0.14,1.23 ± 0.14,1.01 (active)
COc1ccc(C(C)NC(=O)c2[nH]nnc2-c2ccc(F)cc2)cc1 (stereo unspecified),1.17 ± 0.066,0.983 ± 0.14,1.01 ± 0.054,0.669 ± 0.026,1.01 ± 0.094,0.958 ± 0.15,0.997 (active)
